Data: PubChem BioAssay
The source made the active and inactive calls. Unless noted, how the calls were made is not given here.

How the values were obtained:
[1] = HepG2 liver cancer cell viability effects, profiling panel, resazurin fluorescence, 24 h, PK04 Diversity Set (AID 1172); conditions: higher = more signal
[2] = basal S. cerevisiae growth modulation, no modifier, primary screen, OD600, strain BY4716, 24 h, basal condition (AID 1173); conditions: OD600, 24 h, higher = more signal, called active from +8 up or from −8 down
[3] = MM1S myeloma cell viability, profiling panel, resazurin fluorescence, basal, 24 h, PK04 Diversity Set (AID 1174); conditions: higher = more signal, called active from +8 up or from −8 down;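 further: MM1S multiple myeloma cell line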
[4] = target: Dihydroorotate dehydrogenase (quinone), mitochondrial (Plasmodium falciparum (isolate 3D7)) (UniProt Q08210); test: PfDHODH enzyme inhibitors, primary screen, biochemical, C-terminal His tag, absorbance 600 nm (AID 1175); conditions: DCIP absorbance 600 nm, higher = more signal, called active from +8 up or from −8 down;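 further: recombinant parasite enzyme with a five histidine tag at its C terminus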
Chain of Dihydroorotate dehydrogenase (quinone), mitochondrial (Plasmodium falciparum (isolate 3D7)) (Q08210 whole entry, looked up): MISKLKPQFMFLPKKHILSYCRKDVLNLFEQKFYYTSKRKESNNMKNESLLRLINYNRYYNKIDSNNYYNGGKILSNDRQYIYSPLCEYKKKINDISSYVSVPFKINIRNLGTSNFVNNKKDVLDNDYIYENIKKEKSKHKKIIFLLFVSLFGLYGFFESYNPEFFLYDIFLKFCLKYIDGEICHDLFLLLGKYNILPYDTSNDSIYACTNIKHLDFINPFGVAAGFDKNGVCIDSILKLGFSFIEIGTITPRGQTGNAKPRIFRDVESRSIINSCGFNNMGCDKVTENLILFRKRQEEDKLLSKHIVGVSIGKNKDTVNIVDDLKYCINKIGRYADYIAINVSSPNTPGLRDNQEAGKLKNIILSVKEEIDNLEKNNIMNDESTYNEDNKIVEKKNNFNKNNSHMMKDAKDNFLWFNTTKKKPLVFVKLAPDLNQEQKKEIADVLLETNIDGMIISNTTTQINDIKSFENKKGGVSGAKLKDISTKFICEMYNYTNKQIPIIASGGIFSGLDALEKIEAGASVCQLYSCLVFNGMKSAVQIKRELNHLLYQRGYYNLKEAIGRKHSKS

[5] = P. aeruginosa biofilm formation inhibitors, primary screen, strain PAO1, LB-PBS medium, absorbance 600 nm (AID 1176); conditions: P. aeruginosa PAO1 growth/biofilm, A600, 12 h; higher = more signal
[6] = S. cerevisiae RM11-1a growth modifiers, primary screen, strain RM11-1a, OD600, basal, 24 h (AID 1177); conditions: OD600, 24 h, higher = more signal, called active from +8 up or from −8 down;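 further: cultures grown under basal conditions with no added stressor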
[7] = E. coli acrAB mutant growth effects, primary screen, E. coli filamentation inducers, strain DRC39, OD650, 24 h (AID 1178); conditions: higher = more signal, called active from +8 up or from −8 down;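 further: growth measured as culture turbidity by optical density at 650 nm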
[8] = E. coli acrAB mutant growth effects, primary screen, E. coli filamentation inducers, strain DRC39, OD650, 48 h (AID 1179);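 further: screen aims at cell division blockers that make cells filament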; conditions: E. coli DRC39 delta-acrAB growth, higher = more signal, called active from +8 up or from −8 down
[9] = RPMI8226 myeloma cell viability, profiling panel, resazurin fluorescence, basal, 24 h, PK04 Diversity Set (AID 1180); conditions: higher = more signal;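 further: RPMI8826 multiple myeloma cell line at 5000 cells per well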
[10] = target: E3 ubiquitin-protein ligase XIAP (Homo sapiens) (UniProt P98170); test: XIAP binders, primary screen, biophysical, small-molecule microarray, fluorescence 635 nm (AID 1181); conditions: small-molecule microarray binding, higher = more signal;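 further: score merges 667 nm emission and signal to noise over triplicate slides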
Chain of E3 ubiquitin-protein ligase XIAP (Homo sapiens) (P98170 whole entry, looked up): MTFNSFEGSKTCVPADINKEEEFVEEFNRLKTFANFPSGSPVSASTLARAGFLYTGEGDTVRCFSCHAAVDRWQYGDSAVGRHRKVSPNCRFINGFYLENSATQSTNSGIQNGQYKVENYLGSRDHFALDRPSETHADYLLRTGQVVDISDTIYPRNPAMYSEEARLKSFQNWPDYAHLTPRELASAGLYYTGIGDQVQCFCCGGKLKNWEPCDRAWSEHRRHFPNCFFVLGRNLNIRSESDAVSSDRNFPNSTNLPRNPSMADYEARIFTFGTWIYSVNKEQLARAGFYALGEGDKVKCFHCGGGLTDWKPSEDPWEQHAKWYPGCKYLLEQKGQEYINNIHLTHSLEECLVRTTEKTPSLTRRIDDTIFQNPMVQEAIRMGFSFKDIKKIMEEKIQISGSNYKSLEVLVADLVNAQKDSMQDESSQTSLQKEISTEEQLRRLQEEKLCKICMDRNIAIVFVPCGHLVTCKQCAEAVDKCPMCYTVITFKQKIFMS

[11] = test system: XIP peptide (Xip251-270) binding; test: small-molecule binders of XIP peptide, primary screen, biochemical, small-molecule microarray, fluorescence 635/667 nm, 0.1 µg/mL protein (AID 1182); conditions: fluorescent protein binding, 635 nm, higher = more signal, called active from +8 up or from −8 down
XIP peptide (Xip251-270) = test: small-molecule binders of XIP peptide, primary screen, biochemical, small-molecule microarray, fluorescence 635/667 nm, 0.5 µg/mL protein (AID 1183); conditions: small-molecule microarray binding, fluorescence 635 nm; higher = more signal
[12] = Plasmodium falciparum growth inhibition, primary screen, strain 3D7, DAPI fluorescence, 100 nL (AID 1184);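 further: parasites grown inside human red blood cells in medium with human serum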; conditions: P. falciparum 3D7 growth, 3 d, higher = more signal
[13] = target: Homeobox protein Hox-A13 (Mus musculus) (UniProt Q62424); test: inhibitors of HoxA13-DNA binding, primary screen, biochemical, fluorescence polarization, labeled oligonucleotide (AID 1185); conditions: 15 min, higher = more signal, called active from +8 up or from −8 down
Chain of Homeobox protein Hox-A13 (Mus musculus) (Q62424 whole entry, looked up): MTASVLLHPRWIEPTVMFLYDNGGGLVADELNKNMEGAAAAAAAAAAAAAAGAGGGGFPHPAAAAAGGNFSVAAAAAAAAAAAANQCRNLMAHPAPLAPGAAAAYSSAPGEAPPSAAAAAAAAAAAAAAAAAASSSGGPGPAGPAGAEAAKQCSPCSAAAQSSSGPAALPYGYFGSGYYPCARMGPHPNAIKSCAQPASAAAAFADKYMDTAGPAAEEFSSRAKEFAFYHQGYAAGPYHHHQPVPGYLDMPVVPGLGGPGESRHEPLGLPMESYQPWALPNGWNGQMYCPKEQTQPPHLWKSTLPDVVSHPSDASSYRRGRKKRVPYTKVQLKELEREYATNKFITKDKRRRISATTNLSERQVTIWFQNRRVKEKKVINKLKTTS

[14] = inhibitors of hydroxyurea-induced Chk1 phosphorylation, primary screen, imaging, HeLa, phospho-Chk1 antibody, percent positive cells (AID 1186); conditions: hydroxyurea-induced phospho-Chk1 immunofluorescence imaging, higher = more signal
[15] = inhibitors of hydroxyurea-induced Chk1 phosphorylation, primary screen, imaging, HeLa, phospho-Chk1 nuclear intensity (AID 1187); conditions: hydroxyurea-induced phospho-Chk1 immunofluorescence imaging, higher = more signal

Row | SMILES | z-score [1] | z-score [2] | z-score [3] | composite z-score [4] | z-score [5] | z-score [6] | z-score [7] | z-score [8] | z-score [9] | composite z-score [10] | composite z-score [11] | composite z-score (XIP peptide (Xip251-270)) | z-score [12] | z-score [13] | z-score [14] | z-score [15]
1 | C=CCOC(=O)[C@H]1[C@@H]2C(=O)O[C@@H](c3ccccc3)[C@@H](c3ccccc3)N2[C@@H](c2ccc(OCCOC(=O)[C@H]3C[C@H]4C(=O)N[C@@H](CCCCNC(C)=O)C(=O)N4[C@H]3c3ccc(O)cc3)cc2)[C@]12C(=O)Nc1ccc(I)cc12 | 0.452 | -0.371 (inactive) | -1.18 (inactive) | -0.325 (inactive) | 1.14 (inactive) | 1.38 (inactive) | -1.83 (inactive) | -1.16 (inactive) | -0.745 | -0.0784 | 0.159 (inactive) | 0.671 | -1.39 | 5.87 (inactive) | -0.484 (inactive) | -0.782 (inactive)
2 | C=CCNC(=O)[C@H]1[C@@H]2C(=O)O[C@@H](c3ccccc3)[C@@H](c3ccccc3)N2[C@@H](c2ccccc2OCCO)[C@]12C(=O)Nc1ccc(C#CCC(C(=O)OC)C(=O)OC)cc12 | 0.57 | 2.25 (inactive) | -7.81 (inactive) | -0.95 (inactive) | 2.07 (inactive) | 3.57 (inactive) | 0.284 (inactive) | -0.303 (inactive) | -7.24 | -0.159 | 0.924 (inactive) | 0.737 | -2.25 | -2.6 (inactive) | -0.0106 (inactive) | 0.259 (inactive)
3 | CCCC[C@@H]1C[C@H]1[C@@H](NC(=O)c1ccccc1)c1ccc(C(=O)OC)cc1 | -0.186 | -1.61 (inactive) | -0.892 (inactive) | -0.265 (inactive) | 0.771 (inactive) | -0.75 (inactive) | -0.986 (inactive) | -0.885 (inactive) | 0.0845 | -0.0143 | -0.0225 (inactive) | 0.221 | -0.0079 | -3.64 (inactive) | 0.665 (inactive) | 0.454 (inactive)
4 | C=CCC(OC(C)=O)[C@@H]1[C@@H](N(Cc2ccc(-c3cccc(C(F)(F)F)c3)o2)C(=O)c2ccc(C)cc2)c2cc(OCCCO)ccc2N1C(=O)Cc1ccc2ccccc2c1 (some centres undefined) | 0.358 | -0.219 (inactive) | 0.837 (inactive) | -0.802 (inactive) | -0.312 (inactive) | 0.476 (inactive) | -0.333 (inactive) | 0.409 (inactive) | 1.22 | -0.0286 | 0.332 (inactive) | -0.0506 | 0.337 | -0.62 (inactive) | -0.385 (inactive) | -0.709 (inactive)
5 | COCCCNC(=O)[C@@]1(C)c2ccccc2C(=O)N(C(C)C)[C@H]1c1ccc(CO)cc1 | -0.104 | 0.836 (inactive) | -0.18 (inactive) | 0.663 (inactive) | 0.208 (inactive) | 1.24 (inactive) | 0.32 (inactive) | -0.279 (inactive) | -0.316 | 0.109 | -0.102 (inactive) | 0.246 | -0.176 | -1.71 (inactive) | -0.123 (inactive) | -0.397 (inactive)
6 | CC1(C)[C@@H]2CC(C(O)C3C=CC4C(=O)N(Cc5ccccc5)C(=O)C4N3n3cnnc3)=C[C@H]1C2 (some centres undefined) | 0.883 | 1.22 (inactive) | -0.12 (inactive) | 0.525 (inactive) | -0.445 (inactive) | 1.29 (inactive) | -0.539 (inactive) | 0.102 (inactive) | -0.192 | 0.136 | 0.902 (inactive) | -0.0686 | -0.101 | -3.19 (inactive) | 0.338 (inactive) | -0.115 (inactive)
7 | COCCOC(=O)N1C(=O)[C@@]2(c3cc(C#Cc4ccc(OC)cc4)ccc31)[C@H](c1ccc(OCCO)cc1)N1[C@H](c3ccccc3)[C@H](c3ccccc3)OC(=O)[C@H]1[C@@H]2C(=O)N1CCN(c2ncccn2)CC1 | -0.107 | 3.4 (inactive) | 0.202 (inactive) | -1.76 (inactive) | 1.9 (inactive) | 3.43 (inactive) | 0.129 (inactive) | -0.312 (inactive) | 0.55 | 0.0623 | 0.0039 (inactive) | 0.695 | -1.84 | 0.99 (inactive) | 0.13 (inactive) | 0.436 (inactive)
8 | CCOC(=O)C1=CC[C@@H](c2ccccc2)N(S(=O)(=O)c2ccc(C)cc2)[C@H]1c1ccccc1C | 1.81 | 0.786 (inactive) | 0.336 (inactive) | -0.494 (inactive) | -0.377 (inactive) | -0.59 (inactive) | -0.502 (inactive) | 0.3 (inactive) | 0.686 | -0.0239 | -0.164 (inactive) | 0.291 | -1.71 | -0.813 (inactive) | 0.023 (inactive) | 0.112 (inactive)
9 | C=C(C(=O)CC[C@@H](OC(=O)c1cccnc1)c1ccccc1OCCO)C(C)C | -0.0206 | -1.51 (inactive) | -0.444 (inactive) | -0.0125 (inactive) | 0.613 (inactive) | -0.337 (inactive) | 0.335 (inactive) | 0.195 (inactive) | -0.632 | -0.0872 | 0.79 (inactive) | 0.209 | -2.27 | -3.56 (inactive) | 0.434 (inactive) | 0.993 (inactive)
